Growth data for 8 compounds are collected here from PubChem BioAssay (NCI).

Molecules are shown by their SMILES. The panel holds about 83,000 compounds, 20% with a hit somewhere; the sample as a whole holds those more often.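 The test compound was applied at a single concentration to cells in 96-well plates for 48 hours, and percent growth was recorded.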 A number with no mark means an inactive call. Calls of active or inactive are those of the source. How the source made its calls: active means growth percent below 10; inactive means the rest.

Test systems include NCI-H23 lung; NCI-H226 lung; NCI-H322M lung; HOP-62 NSCLC; NCI-H460 lung; HOP-92 NSCLC; NCI-H522 lung; 786-0 renal; COLO 205 colon; DU-145 prostate; K-562 leukemia; MALME-3M melanoma; MDA-MB-231 breast; RXF 393 renal; SF-268 CNS; SF-295 CNS; SF-539 CNS; UACC-257 melanoma; M14 melanoma; A549/ATCC NSCLC.
Holding throughout (experiment): NCI-60 one-dose screen, 48 h (100 = growth as untreated, 0 = no growth, -100 = all killed)
What all share (conditions): 10 µM unless noted

Regarding `COCc1c(-c2ccc(NC(=O)Nc3cc(C(F)(F)F)ccc3F)c(F)c2)c2c(N)ncnn2c1CN1CCOCC1`, the growth in the assay on NCI-H23 lung is -53.4% (active); with NCI-H226 lung, -7.25% (active); in the assay on NCI-H322M lung it was -17% (active); in the assay with HOP-62 NSCLC, -58.9% (active); with NCI-H460 lung it was -47.2% (active); with HOP-92 NSCLC, -32.8% (active). The growth in the assay with NCI-H522 lung is -55.3% (active); with 786-0 renal, -43.5% (active); in the assay with COLO 205 colon, -88.8% (active); in the assay on DU-145 prostate, -4% (active); with K-562 leukemia it was 1.74% (active); with MALME-3M melanoma it was -37% (active). The growth in the assay with MDA-MB-231 breast was -50% (active); in the assay with RXF 393 renal it was -88.4% (active); in the assay on SF-268 CNS, -14.5% (active); with SF-295 CNS it was -54.2% (active); with SF-539 CNS it was -71.5% (active); in the assay on UACC-257 melanoma it was -9.75% (active). Also, the growth in the assay with M14 melanoma was -41% (active).

Take `CCN1CCN(Cc2ccc(-c3cc4c(N[C@H](C)c5ccccc5)ncnc4[nH]3)cc2)CC1`: the growth in the assay on NCI-H23 lung is 42.3%; in the assay on NCI-H226 lung it was 50.9%; in the assay on NCI-H322M lung, -2.25% (active); in the assay on HOP-62 NSCLC, 28.5%; with NCI-H460 lung, 21.9%; in the assay with HOP-92 NSCLC it was 21.4%. Also, the growth was 6.19% (active) in the assay on NCI-H522 lung; 50.3% in the assay on 786-0 renal; -21.4% (active) in the assay on COLO 205 colon; 40.5% in the assay on DU-145 prostate; 5.11% (active) in the assay with K-562 leukemia; 1.62% (active) in the assay with MALME-3M melanoma. For the same compound, the growth was 30.3% in the assay on MDA-MB-231 breast; 26.4% in the assay on RXF 393 renal; 52% in the assay with SF-268 CNS; 68.8% in the assay on SF-295 CNS; 60.5% with SF-539 CNS; -5.38% (active) with UACC-257 melanoma. For the same compound, in the assay with M14 melanoma, the growth is 7.83% (active).

For `COc1ccc2c(c1)cn1c3ccc(O)cc3nc(N)c21`, the growth with NCI-H23 lung is 25.5%; in the assay on NCI-H226 lung, 45.2%; with NCI-H322M lung, 40.2%; with HOP-62 NSCLC, 25.1%; in the assay with NCI-H460 lung, 8.48% (active); with HOP-92 NSCLC, 17.2%. Also, the growth in the assay with NCI-H522 lung was 14.2%; in the assay with 786-0 renal, 18.5%; with COLO 205 colon, 9.91% (active); with DU-145 prostate it was 24.1%; with K-562 leukemia, 11.1%; in the assay on MALME-3M melanoma it was 31.2%. Further, the growth is 23.6% with MDA-MB-231 breast; 3.22% (active) in the assay on RXF 393 renal; 31.6% with SF-268 CNS; 21.9% with SF-295 CNS; -23.2% (active) in the assay on SF-539 CNS; 60.4% in the assay on UACC-257 melanoma. The growth in the assay with M14 melanoma is 10.4%.

Turning to `COc1cc(OC)c(C(=O)/C=C/c2cc3c(cc2OCc2ccccc2)OC(C)(C)CC3)cc1CC=C(C)C`, the growth was 48.2% with NCI-H23 lung; 43.2% in the assay on NCI-H226 lung; 79.6% in the assay with NCI-H322M lung; 85.2% in the assay with HOP-62 NSCLC; 78.6% in the assay on NCI-H460 lung; -21.7% (active) in the assay on HOP-92 NSCLC. Besides, the growth in the assay with NCI-H522 lung is 65.2%; with A549/ATCC NSCLC it was 32.9%; in the assay with 786-0 renal it was 79.9%; with COLO 205 colon, 84.7%; in the assay on DU-145 prostate, 51.9%; in the assay on MALME-3M melanoma it was 77.8%. Also, the growth in the assay on MDA-MB-231 breast is 52.4%; with SF-268 CNS, 49.1%; in the assay with SF-295 CNS it was 66.9%; in the assay on SF-539 CNS, 79.4%; in the assay with M14 melanoma, 68.2%.

As to `Cc1cn(-c2cc(NC(=O)c3ccc(C)c(Nc4nccc(-c5cnccn5)n4)c3)cc(C(F)(F)F)c2)cn1`, the growth with NCI-H23 lung is 73%; with NCI-H226 lung, 86.9%; in the assay on NCI-H322M lung it was 95.3%; in the assay on HOP-62 NSCLC, 55.9%; in the assay with NCI-H460 lung it was 61.7%; in the assay with HOP-92 NSCLC, 89%. For the same compound, the growth was 43.1% in the assay with NCI-H522 lung; 97.7% in the assay with 786-0 renal; 25.3% with COLO 205 colon; 82.2% in the assay on DU-145 prostate; 4.39% (active) with K-562 leukemia; 16.6% with MALME-3M melanoma. In addition, the growth with MDA-MB-231 breast is 55.4%; in the assay with RXF 393 renal, 129%; in the assay on SF-268 CNS it was 65.1%; in the assay on SF-295 CNS, 93.9%; in the assay with SF-539 CNS, 98.2%; in the assay with UACC-257 melanoma, 38.4%. Moreover, the growth with M14 melanoma was 18.7%.

`O=C(O)C1(Cc2cccc(Nc3nccs3)n2)CCC(Oc2cccc(Cl)c2F)CC1` (stereo not drawn): the growth with NCI-H23 lung was 66%; in the assay with NCI-H226 lung, 82.8%; in the assay on NCI-H322M lung it was 76.4%; in the assay with HOP-62 NSCLC, 49.8%; in the assay on NCI-H460 lung, 15.2%; with HOP-92 NSCLC, 102%. The growth in the assay on NCI-H522 lung was -3.77% (active); with 786-0 renal, 75%; in the assay on COLO 205 colon it was 59.5%; in the assay with DU-145 prostate, 70.2%; in the assay on K-562 leukemia, 33.9%; in the assay with MALME-3M melanoma, 77.5%. Further, the growth in the assay on MDA-MB-231 breast was 77.5%; in the assay on RXF 393 renal, 82.1%; with SF-268 CNS, 61.6%; in the assay on SF-295 CNS it was 71.5%; in the assay with SF-539 CNS, 89.2%; in the assay on UACC-257 melanoma it was 49.6%. For the same compound, the growth with M14 melanoma was 58%.

With `COC(=O)[C@@H](C)CNS(=O)(=O)N(c1cc(C(F)(F)F)cc(C(F)(F)F)c1)C1CCN(Cc2ccc(F)cc2)CC1`, the growth with NCI-H23 lung is 66.8%; with NCI-H226 lung it was 70.1%; in the assay on NCI-H322M lung, 79%; with HOP-62 NSCLC, 79%; in the assay with NCI-H460 lung, 62.3%; in the assay with HOP-92 NSCLC, 47.8%. Also, the growth with NCI-H522 lung is 56.1%; with A549/ATCC NSCLC it was 54%; in the assay on 786-0 renal it was 59.7%; in the assay on COLO 205 colon, -43.2% (active); in the assay with DU-145 prostate, 92.9%; with MALME-3M melanoma it was 43.8%. The growth in the assay with MDA-MB-231 breast is 71%; in the assay on SF-268 CNS, 84.4%; with SF-295 CNS it was 81.1%; with SF-539 CNS it was 73.5%; in the assay on M14 melanoma, 58.5%.

Regarding `O=C(Nc1nc2cccc(-c3ccc(CN4CCS(=O)(=O)CC4)cc3)n2n1)C1CC1`, the growth in the assay with NCI-H23 lung is 65.2%; in the assay on NCI-H226 lung it was 55.9%; in the assay on NCI-H322M lung, 87.6%; with HOP-62 NSCLC, 57.3%; in the assay on NCI-H460 lung it was 5.79% (active); with HOP-92 NSCLC, 96.3%. For the same compound, the growth in the assay with NCI-H522 lung is 6.67% (active); in the assay on 786-0 renal it was 85.5%; in the assay with COLO 205 colon, 59.5%; with DU-145 prostate it was 35.4%; in the assay with K-562 leukemia, 36.5%; in the assay with MALME-3M melanoma it was 105%. For the same compound, the growth in the assay on MDA-MB-231 breast is 81.8%; in the assay with RXF 393 renal, 50.7%; in the assay on SF-268 CNS, 70.7%; in the assay with SF-295 CNS it was 88.8%; with SF-539 CNS it was 79.1%; in the assay on UACC-257 melanoma, 86.2%. Further, the growth in the assay on M14 melanoma is 90.8%.
